MEKK2wt PB1 HTS – modulators of MEK5 binding to wildtype MEKK2, primary screen, biochemical, multiplex bead flow cytometry, Alexa488-MEK5; Mitogen-activated protein kinase kinase kinase 2 (Homo sapiens), Q9Y2U5; Alexa488-MEK5 binding to MEKK2 WT; actives lie on both sides; binding response (% of control), % at 10 µM; actives 1.1% (n = 290,000); AID 1531, 2009; in the data active = binding response below about 67% or above about 130%
dFosB act-1 – activators of delta FosB homodimer, primary screen, biochemical, fluorescence polarization, TAMRA-CDK5 oligo, single point; Protein FosB (Mus musculus), P13346; purified delta FosB; percent of positive-control signal above neutral wells; activation, % at 25 µM; actives 0.99% (n = 340,000);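 active = mean activation above about 17%, with every replicate also reaching it, limit read from the data, passing the limit was not always enough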
Target sequence (P13346 whole entry, looked up): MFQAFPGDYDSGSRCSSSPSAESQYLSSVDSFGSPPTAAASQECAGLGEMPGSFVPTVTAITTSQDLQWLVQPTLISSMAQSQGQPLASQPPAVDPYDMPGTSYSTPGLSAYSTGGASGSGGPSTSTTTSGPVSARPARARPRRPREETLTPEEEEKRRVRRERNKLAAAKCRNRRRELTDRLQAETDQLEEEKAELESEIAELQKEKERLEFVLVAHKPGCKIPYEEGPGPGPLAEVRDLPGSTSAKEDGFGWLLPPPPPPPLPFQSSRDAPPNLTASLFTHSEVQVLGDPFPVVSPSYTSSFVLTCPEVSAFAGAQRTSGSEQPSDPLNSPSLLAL
DNA FID counter – compounds displacing fluorescent DNA intercalator, primary screen, artefact control for HCV NS3 helicase inhibitor project, biochemical, FID fluorescence; DNA fluorescent intercalator displacement; actives 0.17% (n = 290,000); AID 1845, 2009; inhibition, % at 7.9 µM; in the data active = inhibition above about 37%;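 note: higher means more ethidium bromide displaced from hairpin DNA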
MEKK2mut PB1 HTS – MEK5 binding signal on mutant MEKK2 PB1, primary screen, biochemical, multiplex bead flow cytometry, Alexa488-MEK5 | actives 0.35% (n = 290,000) | Alexa488-MEK5 binding to MEKK2 mutant | percent response, % at 10 µM; in the data active = percent response above about 24%, passing the limit was not always enough
MEKK3 PB1 HTS – modulators of MEKK3-MEK5 PB1 binding, primary screen, biochemical, wildtype MEKK3, multiplex bead flow cytometry, Alexa488-MEK5 | actives 1.4% (n = 290,000) | AID 1529, 2009 | binding response (% of control), % at 10 µM | bead-based flow cytometry, Alexa488-MEK5 binding to MEKK3; actives lie on both sides; 0 = blocked by unlabeled MEK5, 100 = vehicle | Mitogen-activated protein kinase kinase kinase 3 (Homo sapiens), Q99759;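 active = binding response more than 3 SD above or below the average of its plate-row segment, actives on both sides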;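 note: Alexa488 bead fluorescence after subtracting the streptavidin-only scavenger bead signal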
dFosB act-2 – activators of mouse delta FosB DNA binding, confirmation, biochemical, fluorescence polarization, TAMRA-CDK5 oligo, cherry-picked samples | shares compounds with dFosB act-1 | AID 588690, 2011 | 2,400 tested, under 10 active | purified delta FosB; normalised: neutral wells 0, positive control 100 | activation, % at 24.9 µM;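 active = highest replicate activation at or above 34% and every replicate reaching that threshold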;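 note: higher polarization means more probe DNA bound by delta FosB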
A number is an active result; - = inactive; . = no result given. An excerpt weighted towards active compounds, which were near 2.9% of everything screened.

SMILES	MEKK2wt PB1 HTS	dFosB act-1	DNA FID counter	MEKK2mut PB1 HTS	MEKK3 PB1 HTS	dFosB act-2
COc1cc2ccccc2cc1C(=O)N/N=C/c1cccnc1	-	-	-	-	-	.
Cc1nc(NC(=O)/C=C/c2ccccc2)sc1C(=O)Nc1ccc(Cl)cc1	-	30.6	-	-	-	-
CCOc1ccc2nc(NC3=NC(C)(C)C=C(C)N3)nc(C)c2c1	-	23.5	-	-	-	-
CN(Cc1ccc(OC(F)F)cc1)C(=O)c1ccc2c(=O)n3c(nc2c1)CCC3	.	-	.	.	.	.
C[C@H]1CN([C@@H](C)CO)C(=O)c2cccc(NC(=O)Nc3ccc(C(F)(F)F)cc3)c2O[C@@H]1CN(C)S(=O)(=O)c1ccccc1	.	29	.	.	.	-
COc1ccc(NS(=O)(=O)c2cccc(NC(=O)COc3ccccc3[N+](=O)[O-])c2)cc1	.	25.0	.	.	.	-
Fc1ccc(N2CCN(C3=Nc4cccc5cccc3c45)CC2)cc1	-	22	-	-	-	-
Cc1ccc(C23CC4CC(CC(CN)(C4)C2)C3)cc1	-	-	-	-	-	.
CC(C)C[C@H]1CN([C@@H](CC(C)C)CN2CCCC2CN2C(=S)NC[C@@H]2Cc2ccc(O)cc2)C(=S)N1CCc1ccccc1 (some centres not stated)	.	25.1	.	.	.	-
C#CCn1c(=NC(=O)c2ccc(S(=O)(=O)N3CCc4ccccc4C3)cc2)sc2cc(S(N)(=O)=O)ccc21	-	51.3	-	-	-	-
COc1ccc(-c2cc(CNS(=O)(=O)c3ccccc3)on2)cc1	-	-	-	-	-	.
CCc1ccc(NC(=O)C(NS(=O)(=O)c2ccc3c(c2)CCN3C(C)=O)C(C)C)cc1 (configuration not stated)	-	37	-	-	-	-
CCOc1ccc(CNC(=O)c2ccc(NC(=O)C3=CSCCO3)cc2)cc1	-	-	-	-	-	.
Cc1cc(NC(=S)N(CCN2CCCCC2)Cc2ccco2)ccc1Cl	-	-	-	-	-	.
C#CCn1c(=NC(=O)c2sc3ccccc3c2Cl)sc2cc(S(N)(=O)=O)ccc21	-	77.4	-	-	-	-
COc1ccc(CNCc2cccc(Cl)c2)cc1	-	-	-	-	-	.
CC(Oc1ccc(Cl)cc1)C(=O)Nc1ccccc1C(=O)N1CCOCC1 (configuration not stated)	-	-	-	-	-	.
CCOc1ccc(/C=N/NC(=O)c2nnn(-c3nonc3N)c2COc2ccc(F)cc2)cc1	-	40.1	-	-	-	-
CCCCN(CC)CCNC(=S)Nc1ccc2nc(N3CCN(C)CC3)cc(C)c2c1	-	20.8	43.0	-	-	-
CCOC(=O)C1CCN(C(=O)CCc2ccc(S(=O)(=O)NC(C)C)cc2)CC1	-	-	-	-	-	.
Cc1ccsc1/C=N/NC(=O)c1nnn(-c2nonc2N)c1CSc1ccccc1	-	18.0	-	-	-	-
COCC(=O)N/N=C/c1c(C)[nH]n(-c2ccccc2)c1=O	-	-	-	-	-	.
O=C1CC(c2ccccc2F)c2cc3c(cc2N1)CCC3 (configuration not stated)	.	-	-	.	.	.
COCCN(C(=O)COC(=O)/C(=C/c1ccccc1)NC(C)=O)c1c(N)n(Cc2ccccc2)c(=O)[nH]c1=O	-	-	-	-	-	.
O=C(N/N=C\c1ccc(CNS(=O)(=O)c2ccccc2)o1)C(=O)Nc1ccc(F)cc1	-	38	-	-	-	-
CC(C)c1ccc(NC(=S)NC2CCN(Cc3ccccc3)CC2)cc1	-	-	-	-	-	.
CCc1ccc(-c2cc(C(F)(F)F)n3nc(C(=O)Nc4cnn(Cc5ccc(C)cc5)c4)cc3n2)s1	-	-	-	-	-	.

Screening results: PubChem BioAssay, several laboratories
